The campaign covered roughly 290,000 compounds. About 1,500 (0.52%) were called active. Many of the other results were omitted from the sample, so actives are more common in it than they were. Values without a mark were called inactive. Cut-off read from the data, not from the text of the source: active = inhibition above about 50%; inactive = the rest.
Target: Dual specificity protein phosphatase 3 (Homo sapiens) (UniProt P51452)
Assay: VHR1 phosphatase inhibitors, primary screen, biochemical, absorbance, uHTS (AID 1654)
Settings: recombinant VHR phosphatase, pNPP absorbance, at 13.3 µM, active compounds read high

Dual specificity protein phosphatase 3 (Homo sapiens), sequence (P51452 whole entry, looked up): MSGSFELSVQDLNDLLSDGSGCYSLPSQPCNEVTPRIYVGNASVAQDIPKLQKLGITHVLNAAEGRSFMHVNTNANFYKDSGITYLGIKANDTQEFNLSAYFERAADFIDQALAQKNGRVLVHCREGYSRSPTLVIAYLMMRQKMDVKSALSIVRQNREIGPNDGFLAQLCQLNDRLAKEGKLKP

SMILES	inhibition
COc1ccccc1OCCOc1ccc(/C=C2\C(=N)N3N=C(C)SC3=NC2=O)cc1	59.3% (active)
CCN(CC)c1ccc(/C=N/NC(=O)CNC(=O)c2cccs2)cc1	10.2%
CCc1ccc(N2CC(C(=O)NC3=NCCS3)CC2=O)cc1 (stereo unspecified)	54.4% (active)
CC1CN(C(=S)Nc2ccc(Br)cc2Cl)CC(C)O1 (stereo unspecified)	15%
CCc1ccc(N2CC(C(=O)Nc3ccc(S(=O)(=O)Nc4nccs4)cc3)CC2=O)cc1 (stereo unspecified)	-2.6%
CCn1nnnc1SCC(=O)Nc1ccc(N(C)C)cc1	54.4% (active)
COc1cccc2cc(-c3cc(=O)oc4cc(C)c(O)cc34)oc12	-16.6%
CC(=O)N1CCc2cc(S(=O)(=O)NC3CCCCC3)ccc21	-7.7%
CCN(CC)CCNC(=O)Cn1cnc2sc(C)c(S(=O)(=O)N3CCOCC3)c2c1=O	57.3% (active)
Cc1c(CC(=O)NCCCCCC(=O)O)c(=O)oc2cc3occ(-c4ccccc4)c3cc12	-11%
COc1ccc(S(=O)(=O)N2CCC(C(=O)N3CCc4ccccc4C3)CC2)cc1OC	11.7%
COC(=O)c1c(C)[nH]c(C(=O)/C=C/c2ccc(Cl)cc2)c1C	-0.3%
CS(=O)(=O)C1=NN2C(=N)/C(=C\c3ccc(OCCOc4ccccc4)cc3)C(=O)N=C2S1	26.8%
CC1(C)CC(=O)C=C(Nc2ccccc2)C1	-8.5%
CC1CCN(C(=O)/C(=C\c2ccccc2F)NC(=O)c2ccccc2)CC1	18.5%
CCc1nnc(NC(=O)c2cccc(S(=O)(=O)N(C)c3ccc(OC)cc3)c2)s1	13.9%
C[C@H](NC(=O)C1CCN(S(=O)(=O)c2ccccc2)CC1)C(=O)NCc1ccccc1	52.3% (active)
CC1CCCCC1NC(=O)c1cn(C)c2ccc(S(=O)(=O)N3CCOCC3)cc2c1=O (stereo unspecified)	5.7%
C#CC(CCN1CCCCC1)(OC)c1ccccc1 (stereo unspecified)	5.2%
COc1cc(NC(=S)N2CCCC(C)C2)c(OC)cc1Cl (stereo unspecified)	10.6%
CCOC(=O)c1nc(N)sc1C(=O)OCC	50.8% (active)

SMILES	inhibition
COc1ccc(CCNS(=O)(=O)c2ccc(F)cc2)cc1OC	2.8%
Cc1sc2ncn(CC(=O)NCCN(C)C)c(=O)c2c1S(=O)(=O)N1CCC(C)CC1	5.1%
C=CCN1C(=O)C2(OCCCO2)c2cccc(Cl)c21	19.2%
CN(CC(=O)Nc1c(Cl)cccc1Cl)C(=O)c1ccncc1	2.5%
CCn1cc(S(=O)(=O)c2cccc(C)c2)c(=O)c2cc(F)c(N3CCN(C)CC3)cc21	5.7%
O=C(NCc1ccco1)C1CCCN(S(=O)(=O)c2cccc3nonc23)C1 (stereo unspecified)	3.6%
O=C(c1nnc(-c2ccc(Cl)cc2)o1)C1CCCC1	51.3% (active)
O=C(O)C1CCC(CNS(=O)(=O)c2ccc(Br)cc2)CC1 (stereo unspecified)	13.3%
O=C(Nc1nnc(-c2ccc(Cl)cc2)o1)c1ccccc1Br	41.9%
Cn1c(C(=O)N2CCCC(C(=O)NCc3ccccc3)C2)cc2sccc21 (stereo unspecified)	22.8%
CCc1ccccc1NC(=O)/C(=C/c1ccccc1)c1ccccc1	-11.5%
COC(=O)c1cc(C(=O)NC(C)C2CC3CCC2C3)cc([N+](=O)[O-])c1 (stereo unspecified)	-11.2%
O=C(N1CCCCC1)N1CCN(C(=O)N2CCCCC2)CC1	17.7%
COc1ccccc1N1CCC(N2CCN(CC(C)(C)C)C(CCO)C2)CC1 (stereo unspecified)	59.1% (active)
Cc1cccc(C(=O)N2CCCC(Nc3ccc(C(C)C)cc3)C2)n1 (stereo unspecified)	10.8%
COc1ccc(OC)c(CNC(=O)Cn2nc(C)c3c(C)n(-c4ccc(C)cc4)nc3c2=O)c1	-9%
CC(C)Oc1ccc(C(CC(=O)N2CCOCC2)C(C)C)cc1 (stereo unspecified)	53% (active)
CCN(CC)c1ccc(NC(=O)CCc2nnc3ccc(N4CCCCC4)nn23)c(C)c1	56.7% (active)
CCc1nnc(NC(=O)c2sc3nc(C)cc(COC)c3c2N)s1	3.9%
N=c1oc2ccccc2cc1C(=O)NCc1ccccc1	-2.5%
Cc1cc(C)c(S(=O)(=O)c2ccc(F)cc2C)c(=O)[nH]1	-16.2%

SMILES	inhibition
COc1ccc(N2CCN(C(=O)c3ccc(N4CCCCS4(=O)=O)cc3)CC2)cc1	21.1%
Cc1ccc(CSc2nnc(-c3cnccn3)n2C)cc1	21.3%
CN(C)S(=O)(=O)N1CCC(Oc2cccc(C(=O)NCCCC3CCCC3)c2)CC1	-1.9%
Cc1c(CCC(=O)O)c(=O)oc2c(C)c(OCc3ccccc3Cl)ccc12	57.3% (active)
CCOc1ccccc1CN1CCN(C2CCC2)CC1CCO (stereo unspecified)	6.5%
CCCCOP(=O)(c1ccc(N(C)C)cc1)C(O)c1cc(OC)ccc1OC (stereo unspecified)	6.1%
Cc1cc(/C=C2\SC(=O)N(C)C2=O)c(C)n1-c1cccc(C(=O)O)c1	15.5%
CCC(=O)Nc1ccc(-c2ccc(N3CCCCC3)nn2)cc1	-19.8%
O=c1[nH]cnc2c1c(-c1ccccc1)cn2-c1ccc(F)cc1	-6.9%
CCOCCCNCc1ccc(OCc2ccc(F)cc2)c(OC)c1	23.4%
CCCCC(=O)NCc1ccc(F)cc1	-4.1%
CCOc1ccc2[nH]c(=O)c(CN(CCCO)S(=O)(=O)c3ccc(F)cc3)cc2c1	39.4%
COc1cccc(-c2coc3cc4oc(=O)c(CC(=O)O)c(C)c4cc23)c1	57.3% (active)
CC1CCCCC1NC(=O)C1CCCN1S(=O)(=O)c1cccc2nsnc12 (stereo unspecified)	16.6%
CC(C)CC(=O)NC(=S)NNC(=O)c1cccc([N+](=O)[O-])c1	-16.7%
CCn1nnnc1SCC(=O)c1ccc(C)cc1C	8.9%
Cc1ccc(S(=O)(=O)NCC(=O)N2CCOCCOCCOCCOCC2)cc1	33.9%
Cc1cc(C)cc(NC(=O)C2CCCN2S(=O)(=O)c2cccc3cccnc23)c1 (stereo unspecified)	-42.1%
CCc1ccc(CNC(=O)C2CCN(c3nnc(C)c4c(C)n(-c5ccc(C)cc5)nc34)CC2)cc1	-20.3%

From PubChem BioAssay AID1654 (Sanford-Burnham Center for Chemical Genomics, 2009)
